According to PubChem BioAssay (NCI):
Compounds without any hit were thinned out: in the full panel of roughly 79,000, 15% have a hit. Cut-off read from the data, not from the text of the source: active = growth inhibition above about 70%; inactive = the rest.

Legend:
[1] = NCI Yeast Anticancer Drug Screen. Data for the rad50 strain (AID 155);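 note: 0% = growth of vehicle-only cultures of the same strain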; details: S. cerevisiae rad50 strain growth inhibition; at 50.0 µM; hits give high values
How it was run: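 Cells are treated with compound, grown, and their growth is then scored against vehicle-only cultures of the same repair-deficient yeast strain.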

[2] = NCI Yeast Anticancer Drug Screen. Data for the mec2-1 strain (AID 157); details: S. cerevisiae mec2-1 strain, at 50.0 µM, hits give high values
How it was run: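 Yeast mec2-1 mutant treated with compound. Readout: growth inhibition vs vehicle controls.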

[3] = NCI Yeast Anticancer Drug Screen. Data for the sgs1 mgt1 strain (AID 161);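 note: 0% = growth of cultures given vehicle only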; details: S. cerevisiae sgs1 mgt1 strain, at 50.0 µM, hits give high values
How it was run: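 Test agents were incubated with a DNA-repair-mutant yeast strain. Growth was then read and compared against vehicle-treated controls.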

[4] = NCI Yeast Anticancer Drug Screen. Data for the cln2 rad14 strain (AID 165);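 note: 0% = growth equal to vehicle treated cultures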; details: S. cerevisiae cln2 rad14 strain, at 50.0 µM, hits give high values
How it was run: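 cln2 rad14 yeast strain; compound exposure; growth inhibition read vs vehicle controls.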

[5] = NCI Yeast Anticancer Drug Screen. Data for the bub3 strain (AID 167); details: S. cerevisiae bub3 mutant strain, at 50.0 µM, hits give high values
How it was run: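 Part of a panel of yeast mutants defective in DNA damage repair or cell cycle regulation. Each strain is grown with compound, and inhibition is calculated relative to solvent-treated cultures.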

[6] = NCI Yeast Anticancer Drug Screen. Data for the mlh1 rad18 strain (AID 175); details: S. cerevisiae mlh1 rad18 strain growth inhibition; at 50.0 µM; hits give high values
How it was run: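 Yeast w/ defined DNA-repair lesions; compound exposure; growth vs vehicle controls → % inhibition.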

Measured: growth inhibition

COC(=O)/C=C1\Sc2cc(F)ccc2NC1=O
inactive: [1] -12.9% | [2] 2.45% | [3] 13.9% | [4] -44.2% | [5] -8.5% | [6] -6.55%

NC(=S)CN1CCOCC1
inactive: [1] -2.6% | [2] -3.2% | [3] -5.9% | [4] 1.6% | [5] 1.3% | [6] 2.15%

CC(=O)Nc1c(C)cc(C)cc1C
inactive: [1] 0.3% | [2] -0.35% | [3] -6.4% | [4] -11.8% | [5] 9.45% | [6] 0.1%

CC(C(=O)O)(C1CCCCC1)C1(O)CCCCC1 (stereo unspecified)
inactive: [1] 29.8% | [2] 45.5% | [3] 39.9% | [4] 59.5% | [5] 62.5% | [6] 29.5%

Cc1ccc(C)n1-c1ccsc1C(=O)NNC(=O)C(Cl)Cl
inactive: [1] 5.9% | [2] 13.9% | [3] 24.8% | [4] 21.1% | [5] 21.7% | [6] 20.7%

O=c1cc(-c2ccccc2)[nH]c2c1CCCC2
inactive: [1] -17.8% | [2] -21.4% | [3] -12.2% | [4] -23.8% | [5] 0.95% | [6] -3.5%

CN(C)/N=C/c1ccccc1O
inactive: [1] 1% | [2] 4% | [3] -16.9% | [4] -6.85% | [5] -21.6% | [6] 2.9%

Cc1ccc(S(=O)(=O)O)c(C)c1
inactive: [1] 19.3% | [2] -4.35% | [3] 14.4% | [4] 19.9% | [5] -0.9% | [6] 23.8%

COc1cc2cc(OC(C)=O)c3cc4c(cc3c2c(OC)c1OC)OCO4
inactive: [1] -18.4% | [2] -10.8% | [3] -16.3% | [4] -5.2% | [5] -21.9% | [6] -25.1%

Cc1nc2c(ccc3ccccc32)s1
inactive: [1] 10.4% | [2] -5.35% | [3] 22.7% | [4] 6.45% | [5] 3.5% | [6] 15.4%

CC(=O)OC1CC2C(C)(C)OC3CC(=O)OCC32C2CCC3(C)C(=CCC3c3ccoc3)C12C (stereo unspecified)
inactive: [1] 6.45% | [2] -5.7% | [3] -26.6% | [4] 17.8% | [5] -10.3% | [6] 1.1%

COCCOCCCl
inactive: [1] 10% | [2] -19.3% | [3] -12.5% | [4] -7.95% | [5] -6.5% | [6] -6.7%

c1ncc2[nH]cnc2n1
inactive: [1] -14.6% | [2] -4.1% | [3] -11.6% | [4] -69.2% | [5] 8.15% | [6] 6.3%

COc1cc(CCN=Cc2ccccc2O)c([N+](=O)[O-])cc1OC
inactive: [1] -3.6% | [2] -10.5% | [3] 16.1% | [4] 11.7% | [5] -7.05% | [6] -2.35%

O=C1c2ccccc2C(=O)c2c1ccc(C(=O)O)c2[N+](=O)[O-]
inactive: [1] 29.4% | [2] 16.6% | [3] 32.2% | [4] 31.8% | [5] 19.7% | [6] 28%

CC1CCCC(CC(N)=O)CC1 (stereo unspecified)
inactive: [1] 7.8% | [2] 1.05% | [3] 2.1% | [4] 1.3% | [5] 0.7% | [6] 4.2%

CC(=O)OCC(=O)[C@@]1(O)CC[C@H]2[C@@H]3CC[C@@H]4C[C@H](O)CC[C@]4(C)[C@H]3C(=O)C[C@@]21C
inactive: [1] 19.7% | [2] 7.15% | [3] 25.4% | [4] 7.75% | [5] -2.85% | [6] 20.6%

O=C1C[C@H](c2ccccc2)[C@H](c2ccccc2)C1
inactive: [1] 24.2% | [2] 4.85% | [3] 10.4% | [4] -4.25% | [5] -5.55% | [6] 9.8%

Cc1c(O)cnc2nn(-c3ccccc3)c(=N)n12
inactive: [1] 19.5% | [2] 11.4% | [3] 35.7% | [4] 15.9% | [5] 15% | [6] 12.9%

Cc1ccc(O)c(C(=O)c2ccccc2)c1
inactive: [1] 4.3% | [2] -16.7% | [3] 12.5% | [4] -8.8% | [5] -3.65% | [6] 14.7%

N#C/C(=C\c1cc(O)c(O)c(O)c1)C(N)=O
inactive: [1] 29.8% | [2] -14.8% | [3] 24.6% | [4] 2.6% | [5] 25.7% | [6] 35.5%
